The text below walks through data of PubChem BioAssay (Tox21).

The structures appear in SMILES notation. Unmarked numbers belong to inactive results. Results filed as inconclusive are left out. Activity calls are given as the source filed them. Unless noted, calls come from the whole dose curve.

The nature of experiment [1]: Nuclear factor erythroid 2-related factor 2/antioxidant responsive element (Nrf2/ARE) small molecule agonists: qHTS cell viability counter screen in human keratinocytes (AID 1919968; active = well fitted curve in the direction sought with a large enough effect in the repeat runs; an effect the other way counts as inactive or inconclusive; note: nearly all actives have a fitted effect of over 55% in size; note: potency is the fitted concentration of half-maximal effect). The essentials:
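After a 5 h attachment period, ARE-reporter keratinocytes were dosed with compounds in DMSO and then cultured 23 h at 37 C. Cell viability came from CellTiter-Fluor signal read after a further 1 h.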
(In general: qHTS replaces the single test concentration by a dilution series.)

The nature of experiment [2]: Nuclear factor erythroid 2-related factor 2/antioxidant responsive element (Nrf2/ARE) small molecule agonists: luciferase reporter gene qHTS assay in human keratinocytes (AID 1919969). Note: nearly all actives have a fitted effect of over 35% in size. Note: potency is the fitted concentration of half-maximal effect. Background: A reporter such as luciferase makes a cellular process visible.
The target in experiment [3] is Gonadotropin-releasing hormone receptor (Homo sapiens) (UniProt P30968). Briefly: Human gonadotropin-releasing hormone receptor (GnRHR) small molecule agonists, calcium flux assay in GnRHR-HEK293 cells (AID 1920063). Note: nearly all actives have a fitted effect of over 35% in size. The essentials: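 We seeded human GnRHR-expressing HEK293 cells for 18 hours, loaded them with calcium dye for an hour at 37 C, added test compounds, and recorded fluorescence intensity kinetically for three minutes.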
For orientation: Calcium assays in cells follow changes in intracellular calcium, usually with a dye or a luminescent sensor.

Experiment [4] deals with KiSS-1 receptor (Homo sapiens) (UniProt Q969F8). Nature of the experiment: Human kisspeptin (KISS1R) small molecule agonists, calcium flux assay in KISS1R-HEK293 cells (AID 1920064; active = well fitted curve in the direction sought with a large enough effect in the repeat runs; an effect the other way counts as inactive or inconclusive). The essentials: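 Kinetic calcium assay, 1 s sampling over 3 min at Ex/Em 480/540, in HEK293 cells engineered with human KISS1R; compounds delivered in DMSO after 1 h dye loading.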
The nature of experiment [5]: G protein-coupled receptor (GPCR) small molecule agonists, calcium flux assay: HEK293 wild type cell line counter screen (AID 1920065). An outline of the steps: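 Calcium-sensitive dye, loaded 1 h at 37 C into cells cultured 18 h, reports compound-evoked calcium release as fluorescence (Ex/Em 480/540), measured over 3 min. Agonist mode; 15-point titrations, triplicate.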

A short description of experiment [6]: p53 small molecule agonists, cell-based qHTS assay with human liver microsomes (AID 1963577). The essentials: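 p53RE-bla cells, 4,000/well, compound added after 5 h, with human liver microsomes 0.5 mg/mL and NADPH 0.5 mg/mL final; 16 h at 37 C, then LiveBLAzer 2 h RT, fluorescence.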
Experiment [7] can be described thus: p53 small molecule agonists, cell-based qHTS assay with rat liver microsomes (AID 1963578). The essentials:
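p53RE-bla cells, 4,000/well, pre-incubated 5 h, then given compounds plus rat liver microsomes (0.5 mg/mL final) and NADPH (0.5 mg/mL final). Incubation 16 h at 37 C; beta-lactamase reporter read by LiveBLAzer fluorescence after 2 h at room temperature.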

The nature of experiment [8]: p53 small molecule agonists, cell-based qHTS assay with human liver microsomes: qHTS cell viability counter screen (AID 1963579). Note: nearly all actives have a fitted effect of over 45% in size. Note: potency is the fitted concentration of half-maximal effect. The essentials:
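p53RE-bla cells, 4,000/well, dosed 5 hours after plating, with human liver microsomes (0.5 mg/mL final) plus NADPH (0.5 mg/mL final), 16 hours at 37 C. Viability read as CellTiter-Glo luminescence after 30 min at room temperature.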

Experiment [9] can be described thus: p53 small molecule agonists, cell-based qHTS assay (AID 1963582; active = well fitted activation curve with a large enough effect in the signal ratio in the repeat runs, not every such curve was filed as active; the % refers to the signal ratio). The essentials:
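In this cell-based concentration-response screen, a p53 response element drives beta-lactamase; cells received DMSO-borne compounds after 5 h culture and were incubated a further 16 h before FRET substrate development.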

Experiment [10] concerns the target 5-hydroxytryptamine receptor 2A (Homo sapiens) (UniProt P28223). Briefly: 5-hydroxytryptamine receptor 2A (HTR2A) small molecule antagonists, cell-based qHTS assay (AID 1963586). Note: nearly all actives have a fitted effect of over 45% in size. An outline of the steps:
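Antagonist-mode intracellular calcium assay: DOI (4 nM) added after 5 min compound pre-incubation at room temperature to dye-loaded HTR2A-CHO cells. Fluorescence followed for 3 min, sampled every second.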

Experiment [11] has the same target. Nature of the experiment: 5-hydroxytryptamine receptor 2A (HTR2A) small molecule agonists, cell-based qHTS assay (AID 1963587). Note: nearly all actives have a fitted effect of over 30% in size. An outline of the steps: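 CHO cells stably expressing human HTR2A, plated 18 h, loaded with calcium dye 1 h at 37 C. Agonist mode: compounds added and intracellular calcium fluorescence recorded kinetically for 2 min at 1 sec intervals.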

Experiment [12] addresses Muscarinic acetylcholine receptor M1 (Homo sapiens) (UniProt P11229). Briefly: Cholinergic receptor muscarinic 1 (CHRM1) small molecule agonists, cell-based qHTS assay (AID 1963589). Note: nearly all actives have a fitted effect of over 35% in size. An outline of the steps: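 Measures agonist-induced intracellular calcium rise. Stable human CHRM1 CHO line, 1 h dye load at 37 C, compounds from DMSO, kinetic fluorescence read.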
A short description of experiment [13]: cAMP Responsive Elements (CRE) small molecule agonists, cell-based qHTS assay (AID 1963590). The essentials: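 A CRE-responsive beta-lactamase reporter in HEK 293T cells was used. Treatment ran 3 h at 37 C; detection used LiveBLAzer B/G FRET substrate for 2 h at room temperature.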
Experiment [14] in a line: cAMP Responsive Elements (CRE) small molecule antagonists, cell-based qHTS assay (AID 1963591; active = well fitted inhibition curve with a large enough effect in the signal ratio in the repeat runs, not every such curve was filed as active; the % refers to the signal ratio). The essentials:
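HEK293T cells carrying a CRE-driven beta-lactamase reporter receive compound and NKH477 (0.25 uM final) for 3 h. Fluorescence from LiveBLAzer B/G FRET substrate is read after 2 h at room temperature.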

The target of experiment [15] is D(2) dopamine receptor (Homo sapiens) (UniProt P14416). Nature of the experiment: Dopamine D2 receptor (DRD2) small molecule agonists, cell-based qHTS assay (AID 1963594). Note: nearly all actives have a fitted effect of over 35% in size. The essentials:
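HEK293 cells stably expressing human DRD2, pre-treated with PDE inhibitor Ro20-1724 (0.1 mM final) and compound 10 min at room temperature, then stimulated with NKH477 (200nM […]) for 30 min. cAMP read by HTRF (665/620 nm).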

Experiment [16] shares this target. Nature of the experiment: Dopamine D2 receptor (DRD2) small molecule antagonists, cell-based qHTS assay (AID 1963595; active = well fitted inhibition curve with a large enough effect in the signal ratio in the repeat runs, with a control signal flat; the % refers to the signal ratio). The essentials: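 HTRF cAMP read-out at 665 and 620 nm emission (340 nm excitation). Antagonist mode: compounds were tested against 12 nM quinpirole in DRD2-HEK293 cells, with 200 nM NKH477 raising cAMP and 0.1 mM Ro20-1724 blocking its breakdown.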

A short description of experiment [17]: p53 small molecule agonists, cell-based qHTS assay with rat liver microsomes: qHTS cell viability counter screen (AID 1963580). Note: nearly all actives have a fitted effect of over 45% in size. Note: potency is the fitted concentration of half-maximal effect. An outline of the steps:
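p53RE-bla HCT-116 cells were exposed 16 h at 37 C to compounds with rat liver microsomes (0.5 mg/mL) and NADPH (0.5 mg/mL). Viability was measured in the same wells as ATP content by CellTiter-Glo luminescence.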

Experiment [18] in a line: p53 small molecule agonists, cell-based qHTS assay: qHTS cell viability counter screen (AID 1963581). Note: nearly all actives have a fitted effect of over 45% in size. An outline of the steps:
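Following 5 h attachment, HCT-116 p53RE-bla cells took up compound for 16 h at 37 C; the reporter was read with B/G FRET substrate (2 h RT), and viability then via CellTiter-Glo ATP luminescence.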

Experiment [19] deals with Beta-2 adrenergic receptor (Homo sapiens) (UniProt P07550). Briefly: Adrenergic beta2 receptor (ADRB2) small molecule antagonists, cell-based qHTS assay (AID 1963592). Note: series mostly up to about 92 µM; nearly all actives have a fitted effect of over 50% in size. An outline of the steps: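 Cells (CHO, stable ADRB2 overexpression) incubated 18-20hr at 37C; compounds added from DMSO; agonist mix (1nM isoproterenol, 100uM IBMX, 25uM Ro-20-1724) added; 0.5hr RT; d2-cAMP and anti-cAMP-cryptate added; 1hr RT; 665/615 nm read.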

Experiment [20] has as its target Muscarinic acetylcholine receptor M1 (Homo sapiens) (UniProt P11229). Nature of the experiment: Cholinergic receptor muscarinic 1 (CHRM1) small molecule antagonists, cell-based qHTS assay (AID 1963588). Note: nearly all actives have a fitted effect of over 40% in size. An outline of the steps:
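CHRM1-CHO calcium-flux assay, antagonist mode. Cells were seeded 18 h, dye-loaded 1 h at 37 C and given compound for 5 min at RT, then acetylcholine was added at 50nM. FDSS fluorescence was read 3 min; 15 concentrations, three runs.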

5-hydroxytryptamine receptor 2A (Homo sapiens), sequence (P28223 whole entry, looked up): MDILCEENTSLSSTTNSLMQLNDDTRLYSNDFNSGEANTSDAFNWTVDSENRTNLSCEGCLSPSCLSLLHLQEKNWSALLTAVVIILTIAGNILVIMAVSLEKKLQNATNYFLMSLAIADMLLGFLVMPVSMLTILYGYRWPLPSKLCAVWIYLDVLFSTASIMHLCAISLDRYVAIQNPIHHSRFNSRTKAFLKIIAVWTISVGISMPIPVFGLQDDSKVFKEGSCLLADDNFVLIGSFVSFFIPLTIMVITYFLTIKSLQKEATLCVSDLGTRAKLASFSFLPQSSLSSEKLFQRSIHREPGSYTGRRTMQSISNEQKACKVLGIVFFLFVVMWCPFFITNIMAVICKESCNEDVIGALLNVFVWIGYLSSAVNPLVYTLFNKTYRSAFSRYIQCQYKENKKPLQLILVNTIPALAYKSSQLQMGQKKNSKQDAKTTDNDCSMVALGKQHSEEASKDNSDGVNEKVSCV
D(2) dopamine receptor (Homo sapiens), sequence (P14416 whole entry, looked up): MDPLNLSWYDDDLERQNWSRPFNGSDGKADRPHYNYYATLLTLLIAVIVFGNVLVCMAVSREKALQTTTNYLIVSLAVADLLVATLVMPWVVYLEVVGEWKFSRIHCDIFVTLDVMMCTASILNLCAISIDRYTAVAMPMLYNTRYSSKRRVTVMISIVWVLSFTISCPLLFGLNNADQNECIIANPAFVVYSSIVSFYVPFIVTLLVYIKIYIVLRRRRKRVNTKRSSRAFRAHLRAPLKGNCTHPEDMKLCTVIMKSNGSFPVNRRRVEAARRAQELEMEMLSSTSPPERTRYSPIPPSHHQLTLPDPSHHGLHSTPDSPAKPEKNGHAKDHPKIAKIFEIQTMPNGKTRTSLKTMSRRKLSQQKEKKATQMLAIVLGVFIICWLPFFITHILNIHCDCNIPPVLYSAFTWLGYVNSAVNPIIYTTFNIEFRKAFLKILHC
KiSS-1 receptor (Homo sapiens), sequence (Q969F8 whole entry, looked up): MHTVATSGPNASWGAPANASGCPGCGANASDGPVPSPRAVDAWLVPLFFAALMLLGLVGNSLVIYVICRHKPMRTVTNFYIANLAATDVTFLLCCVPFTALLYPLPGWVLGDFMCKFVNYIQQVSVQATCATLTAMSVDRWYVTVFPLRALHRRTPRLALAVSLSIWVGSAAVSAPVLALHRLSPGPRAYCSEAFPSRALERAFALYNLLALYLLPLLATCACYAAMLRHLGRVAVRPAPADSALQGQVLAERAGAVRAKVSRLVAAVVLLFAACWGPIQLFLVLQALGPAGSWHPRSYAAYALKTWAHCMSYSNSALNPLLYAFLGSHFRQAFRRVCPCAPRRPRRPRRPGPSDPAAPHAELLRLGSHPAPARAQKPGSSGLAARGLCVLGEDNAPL
Muscarinic acetylcholine receptor M1 (Homo sapiens), sequence (P11229 whole entry, looked up): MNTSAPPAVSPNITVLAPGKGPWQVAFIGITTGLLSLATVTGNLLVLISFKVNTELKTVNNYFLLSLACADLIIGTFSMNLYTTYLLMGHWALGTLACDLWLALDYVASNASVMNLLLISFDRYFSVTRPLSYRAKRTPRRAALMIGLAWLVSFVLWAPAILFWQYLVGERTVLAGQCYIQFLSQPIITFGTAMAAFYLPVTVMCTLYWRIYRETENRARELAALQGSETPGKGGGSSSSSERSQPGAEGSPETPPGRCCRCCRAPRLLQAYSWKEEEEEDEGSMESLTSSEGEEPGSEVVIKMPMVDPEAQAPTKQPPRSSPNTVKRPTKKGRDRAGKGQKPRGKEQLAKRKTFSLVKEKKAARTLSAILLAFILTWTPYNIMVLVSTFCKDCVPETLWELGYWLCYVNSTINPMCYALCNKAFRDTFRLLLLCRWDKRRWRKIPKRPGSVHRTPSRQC
Gonadotropin-releasing hormone receptor (Homo sapiens), sequence (P30968 whole entry, looked up): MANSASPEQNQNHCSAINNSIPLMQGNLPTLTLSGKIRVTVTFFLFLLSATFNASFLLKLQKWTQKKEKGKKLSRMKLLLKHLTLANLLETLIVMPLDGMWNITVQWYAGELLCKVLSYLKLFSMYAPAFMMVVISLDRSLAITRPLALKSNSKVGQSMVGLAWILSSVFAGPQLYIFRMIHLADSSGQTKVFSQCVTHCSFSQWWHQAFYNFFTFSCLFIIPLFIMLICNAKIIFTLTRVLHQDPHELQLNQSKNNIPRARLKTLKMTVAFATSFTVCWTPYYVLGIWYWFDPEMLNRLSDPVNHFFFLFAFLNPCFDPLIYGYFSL
Beta-2 adrenergic receptor (Homo sapiens), sequence (P07550 whole entry, looked up): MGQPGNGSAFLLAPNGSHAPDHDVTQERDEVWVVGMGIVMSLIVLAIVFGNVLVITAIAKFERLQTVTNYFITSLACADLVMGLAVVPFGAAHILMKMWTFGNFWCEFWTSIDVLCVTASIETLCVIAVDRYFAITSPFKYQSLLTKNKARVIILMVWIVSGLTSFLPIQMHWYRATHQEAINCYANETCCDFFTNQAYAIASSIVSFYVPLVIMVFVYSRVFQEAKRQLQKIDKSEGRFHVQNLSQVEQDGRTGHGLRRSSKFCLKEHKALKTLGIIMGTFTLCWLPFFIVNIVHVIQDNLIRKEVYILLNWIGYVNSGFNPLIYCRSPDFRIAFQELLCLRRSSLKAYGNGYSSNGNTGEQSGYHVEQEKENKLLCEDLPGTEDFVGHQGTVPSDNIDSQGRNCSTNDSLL

As for `FC(F)OC(F)(F)C(F)Cl` (stereo unspecified), the Potency result in experiment [1], in [2], in experiment [3], in experiment [4], in experiment [5] and in experiment [6] was “inactive” each time. For the same molecule, the Potency result in experiment [7], in experiment [8], in experiment [9], in experiment [10], in experiment [11] and in [12] was “inactive” throughout. For the same molecule, the Potency result in [13], in experiment [14], in [15] and in [16] was “inactive” in each case.

Take `CCCSC(=O)N(CCC)CCC`: the Potency result in experiment [1], in experiment [2], in experiment [3], in experiment [4], in [5] and in experiment [6] was “inactive” throughout. The Potency entry in [7], in experiment [17], in [18], in experiment [9], in [12] and in experiment [13] was “inactive” each time. For the same molecule, the Potency result in experiment [14], in experiment [19], in experiment [15] and in [16] was “inactive” throughout.

With `CC(C)(C)c1ccc(CSc2cnn(C(C)(C)C)c(=O)c2Cl)cc1`, the Potency result in experiment [1], in experiment [2], in experiment [3], in [4], in experiment [5] and in [6] was “inactive” each time. In addition, the Potency entry in experiment [7], in experiment [8], in experiment [18], in experiment [10], in [11] and in experiment [20] was “inactive” each time. Besides, the Potency result in [12], in experiment [19] and in experiment [16] was “inactive” in each case.

Turning to `Oc1cc(Cl)c(Cl)c(Cl)c1Cl`, the Potency in [1] is 53.2 µM (active); in experiment [2], 53.2 µM (active); in experiment [8], 17.8 µM (active); in experiment [17], 17.8 µM (active). The Potency result in experiment [3], in experiment [4], in experiment [5], in [6], in experiment [7] and in [10] was “inactive” in each case. Also, the Potency result in [11], in [12], in experiment [15] and in [16] was “inactive” in each case.

`O=c1[nH]oc2c1CCNC2`: the Potency entry in experiment [1], in [2], in [3], in experiment [4], in experiment [5] and in experiment [6] was “inactive” throughout. For the same molecule, the Potency result in experiment [7], in [8], in experiment [18], in [10], in [12] and in experiment [13] was “inactive” each time. Besides, the Potency entry in experiment [14], in experiment [19], in experiment [15] and in [16] was “inactive” in each case.

Regarding `CC(C)(Cl)[N+](=O)[O-]`, the Potency entry in experiment [1], in [2], in [3], in [4], in experiment [5] and in [6] was “inactive” throughout. In addition, the Potency entry in experiment [7], in experiment [8], in experiment [18], in experiment [10], in [11] and in experiment [20] was “inactive” each time. The Potency entry in experiment [12], in experiment [13], in experiment [19], in [15] and in [16] was “inactive” each time.

In the case of `CC1(C)CN=C(NN=C(/C=C/c2ccc(C(F)(F)F)cc2)/C=C/c2ccc(C(F)(F)F)cc2)NC1`, in [1], the Potency was 12.2 µM (active). The Potency entry in experiment [2], in experiment [3], in [4], in [5], in experiment [6] and in experiment [7] was “inactive” throughout. The Potency result in experiment [8], in experiment [10], in experiment [11], in [20], in experiment [12] and in experiment [19] was “inactive” each time. Also, the Potency entry in experiment [15] and in experiment [16] was “inactive” throughout.

For the molecule `CCC1(c2ccccc2)C(=O)N=C(O)NC1=O` (stereo unspecified), the Potency result in experiment [1], in [2], in experiment [3], in experiment [4], in [5] and in experiment [6] was “inactive” in each case. The Potency result in [7], in [8], in [17], in experiment [14], in experiment [19] and in experiment [15] was “inactive” throughout.
